This assay in a line: chemical genetic growth profiling, strain panel (AID 1159580).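 Also: tested at 20 µM; growth read once vehicle control cultures reached saturation at 30 °C; 1 = growth at the plate median or of vehicle wells; lower values mean less growth of the strain.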 The following applies: S. cerevisiae deletion strains, growth OD.

The structures appear in SMILES notation. Screen size: about 5,500 compounds; about 2,000 (36%) were called active. Not shown: some 18% with an inconclusive outcome. Some of the results follow. A number with no mark means an inactive call. Rule as the data show it: active = normalized growth mostly below about 0.91 (no sharp cut-off); inconclusive = no clear call, values can overlap the other calls; inactive = mostly above about 0.92.

On to `O=Nc1c(-c2c(O)[nH]c3ccccc23)[nH]c2ccccc12`, for which the normalized growth is, setting by setting: (locus YAL040C, strain CLN3, active compounds read low) 0.529 (active); (locus YCL061C, strain MRC1 (second series), active compounds read low) 0.997; (locus YDR363W, strain ESC2, active compounds read low) 0.976; (locus YER002W, strain NOP16, active compounds read low) 0.587 (active); (locus YGR078C, strain PAC10, active compounds read low) 0.985; (locus YJR075W, strain HOC1, active compounds read low) 1.01. Further, the normalized growth (locus YNL153C, strain GIM3, active compounds read low) is 1; the normalized growth (locus YNL175C, strain NOP13, active compounds read low) is 0.676 (active); the normalized growth (locus YNL197C, strain WHI3, active compounds read low) is 0.869 (active); the normalized growth (locus YNL224C, strain SQS1, active compounds read low) is 0.951; the normalized growth (locus YOR083W, strain WHI5 (second series), active compounds read low) is 0.46 (active).
